SKN-1 block: suppressors of acrylamide-induced Pgst-4::GFP reporter in worms, primary screen, SKN-1 inhibitor project, whole organism, uHTS, GFP/RFP fluorescence ratio, strain VP596; C. elegans VP596 Pgst-4::GFP/RFP ratio, 24 h; inhibition, % at 21.8 µM; 360,000 compounds, 0.49% hits; AID 624304, 2012;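 active = interference check ratio from 0.5 to 1.5 plus GFP to RFP signal ratio inhibition reaching or exceeding a fixed threshold, cut at about 30% in these data, passing the limit was not always enough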
F508del corr: F508del CFTR correction, initial screen, CFBE line, single point; CFBE cells, YFP halide quenching; stimulated with forskolin plus potentiator P3; % fluorescence drop versus neutral controls; 350,000 compounds, 0.36% hits; activity (quench increase), % at 7.58 µM; AID 720511, 2013;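 active = mean added fluorescence quench of at least 8% versus neutral control, with both replicates also reaching 8%; inconclusive = only one of the mean or replicate conditions met; inactive = mean below 8% and not both replicates reaching 8%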;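 note: cells transiently co-express mutant CFTR-F508del with the halide-sensitive YFP; corrector assay measuring rescue of mutant channel to the surface after 24 h compound exposure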
ATG4B inh: ATG4B protease inhibitors, primary screen, biochemical, fluorescence, uHTS; AID 504462, 2011; Cysteine protease ATG4B (Homo sapiens), Q9Y4P1; inhibition, % at 8.33 µM; ATG4B cleavage of LC3-PLA2, NBD-HPC fluorescence, 1 h; 340,000 compounds, 0.51% hits; in the data active = inhibition above about 40%
MPTP inh: mitochondrial permeability transition pore inhibitors, primary screen, biochemical, isolated mouse mitochondria, absorbance; Ca2+ swelling absorbance, 30 min; 360,000 compounds, 1.4% hits; inhibition, % at 10 µM;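 active = inhibition of 50% or more, scaled per plate between neutral and stimulator controls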;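 note: 0% = DMSO wells given calcium and 100% = 1 mM EGTA wells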
NRP1-CendR mod: modulators of CendR peptide binding to NRP-1, primary screen, biochemical, fluorescence polarization, uHTS; Neuropilin-1 (Homo sapiens), O14786; FAM-RPARPAR peptide binding to NRP-1; AID 602438, 2012; 360,000 compounds, 0.85% hits; inhibition, % at 25 µM;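 active = inhibition or corrected inhibition above about 18%, plus a signal ratio from 0.5 to 1.5, limit read from the data, passing the limit was not always enough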
MPTP counter: fluorescence retest of MPTP screen hits in isolated mitochondria, single concentration; shares compounds with MPTP inh; inhibition, % at 10 µM; 5,000 compounds, 78% hits; AID 624504, 2012; membrane potential, Rhodamine 123 fluorescence; in the data active = inhibition above about 22%;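 note: 0% = DMSO vehicle and 100% = positive control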
MPTP swell DR: mitochondrial permeability transition pore inhibitors, dose response, biochemical, absorbance, uHTS hits. isolated mitochondria swelling. AID 651561, 2012. IC50, µM. shares compounds with MPTP inh. 780 compounds, 58% hits; in the data active = IC50 below about 20 µM
MPTP cs DR: fluorescent counter-screen in isolated mitochondria, dose response, counter-screen for MPTP inhibitor project, biochemical, fluorescence, uHTS hits. AID 651564, 2012. isolated mitochondria counterscreen, fluorescence read-out. shares compounds with MPTP inh. IC50, µM. 780 compounds, 49% hits; in the data active = IC50 below about 80 µM
Active calls of the source: *; i = inactive; ? = inconclusive; . = no result shown; + = active, no number. Compounds with a hit are over-represented: about 2.7% of the library has one in this group of screens.

SMILES	SKN-1 block	F508del corr	ATG4B inh	MPTP inh	NRP1-CendR mod	MPTP counter	MPTP swell DR	MPTP cs DR
CN(Cc1cccc(-c2ccncc2)c1)C(=O)Oc1ccccc1Cl	26	.	.	47	-18	.	.	.
CCOC(=O)c1ccc(N=C(CC)c2c(O)n(C)c(=O)n(C)c2=O)cc1	-3	0	-3	90*	0	3	2.1*	23*
CC(C)NCC(O)c1ccc(C2CCCC2)cc1 (stereo not given)	4	.	-10	96*	0	-8	16*	>80
OC(c1cccc(Cl)c1)(c1cccc(Cl)c1)C1CN2CCC1CC2 (stereo not given)	11	-1	8	72*	40*	-10	.	.
COc1ccccc1CN1[C@H](CO)[C@H](c2ccccc2)C12CN(C(=O)Cc1ccccc1)C2	.	0	.	.	.	.	.	.
CC(N)Cc1c[nH]c2ccc(OCc3cccs3)cc12 (stereo not given)	20	.	-3	82*	-3	-11	9.8*	>80
CN(Cc1cccc(-c2ccncc2)c1)C(=O)Oc1ccccc1Cc1ccccc1	6	.	.	90*	-1	114*	.	.
CN1CCN(c2cc(N3CCCCCC3)c(F)cc2[N+](=O)[O-])CC1	11	.	0	52*	2	-6	13*	>80
CCCCn1c(O)c(C(CC)=NCc2ccc3c(c2)OCO3)c(=O)[nH]c1=O	3	.	-9	68*	0	27*	.	.
CCN(CC)S(=O)(=O)c1ccc(C)c(NCC(=O)Nc2ccc(C#N)c(Cl)c2)c1	-5	.	-3	77*	5	87*	.	.
CCOC(=O)C1(c2ccccc2)CCN(CCC(=O)Nc2cccc(Br)c2)CC1	4	0	-11	77*	-1	11	.	.
COc1cccc(CCNCc2ccc(SC)cc2)c1	4	.	2	88*	-15	-11	13*	>80
CNCC[C@H](Oc1cccc2ccccc12)c1cccs1	-5	0	-6	94*	-1	-13	3.9*	68*
C/C=C/c1ccc([C@H]2[C@@H](CO)N3CCCCN(C(=O)Cc4ccncc4)C[C@H]23)cc1	.	0	.	.	.	.	.	.
COc1ccc(N2CCN(CCCN)CC2)cc1	19	.	-9	70*	-3	-4	i	>80
O=C(Cc1ccncc1)N1CCCCN2[C@H](CO)[C@H](c3ccc(-c4ccncc4)cc3)[C@@H]2C1	.	-1	.	.	.	.	.	.
O=C(Cc1ccccn1)N1CCCCN2[C@H](CO)[C@H](c3ccc(-c4ccccc4)cc3)[C@@H]2C1	.	2	.	.	.	.	.	.
O=C(Cc1ccccc1)N1C[C@H]2[C@@H](c3ccccc31)[C@H](CO)N2Cc1ccccc1	.	2	.	.	.	.	.	.
O=C(Cc1ccccc1)N1CCCCN2[C@H](CO)[C@@H](c3ccc(C#Cc4ccccc4)cc3)[C@@H]2C1	.	3	.	.	.	.	.	.
CN1/C(=C\C=C2C(=O)NC(=O)NC2=O)C(C)(C)c2ccccc21	0	?	-4	-1	60	.	.	.
CCN(CCCl)c1cc(CN(C)C)cc(NC(=O)c2ccc(C(=O)Nc3cc(CN(C)C)cc(N(CC)CCCl)c3)cc2)c1	-12	-1	20	82*	14	-32	.	.
CC(=O)N1CCN(CC(=O)Nc2ccc(C#N)c(Cl)c2)CC1	2	-1	-5	-1	4	.	.	.
NCCCN1CCN(c2ccccc2)CC1	3	-3	-9	-1	-10	.	.	.
O=C(O)C[C@@H]1CC[C@H]2NC[C@H](O)COC[C@@H]2O1	.	-2	.	.	.	.	.	.
O=C(CNC(=O)c1ccc(Cl)cc1)Nc1ccc(Br)cc1C(=O)c1ccccc1	3	-2	-1	50*	1	67*	.	.
SMILES	SKN-1 block	F508del corr	ATG4B inh	MPTP inh	NRP1-CendR mod	MPTP counter	MPTP swell DR	MPTP cs DR
COc1ccc(OC(=O)N(C)C[C@H]2OCc3cnnn3CCCC(=O)N([C@@H](C)CO)C[C@@H]2C)cc1	.	-1	.	.	.	.	.	.
N#Cc1cccc(-c2ccc([C@@H]3[C@H]4CN(C(=O)Cc5ccccc5)CCCCN4[C@H]3CO)cc2)c1	.	-1	.	.	.	.	.	.
CCC(=Nc1ccc2c(c1)CCC2)c1c(O)n(C)c(=O)n(C)c1=O	-6	.	2	-4	-6	.	.	.
O=c1[nH]c2ccccc2n1C1CCN(CCCC(c2ccc(F)cc2)c2ccc(F)cc2)CC1	0	2	-5	88*	-2	-8	.	.
O=C(NCCN1CCC2(CC1)C(=O)NCN2c1ccccc1)c1ccc(Cl)cc1	.	0	.	.	.	.	.	.
CCOC(=O)C1(c2ccccc2)CCN(CCC(=O)Nc2ccc(OC)cc2)CC1	3	3	.	0	1	.	.	.
O=C(Cc1ccccc1)N1CCCCN2[C@H](CO)[C@@H](c3ccc(C#Cc4ccccc4)cc3)[C@H]2C1	.	0	.	.	.	.	.	.
CCN1/C(=C/C=C/C2=[N+](CC)c3ccccc3C2(C)C)C(C)(C)c2ccccc21	67	-13	.	+	126	92*	.	.
Cc1ccc(Cl)cc1N1CCN(CCN)CC1	0	.	4	78*	2	-8	12*	>80
Cc1ccccc1-c1ccc([C@@H]2[C@H]3CN(C(=O)Cc4ccccn4)CCCCN3[C@H]2CO)cc1	.	-1	.	.	.	.	.	.
Nc1c2c(nc3sc4c(c13)CCCC4)CCCC2	9	.	9	55*	4	80*	.	.
CSc1ncc(/C=C2/C(=O)NC(=O)N(C3CCCCC3)C2=O)cn1	4	.	-1	90*	-3	-10	3.4*	>80
CC(C)c1ccc(C(c2c(O)c3ccccc3oc2=O)c2c(O)c3ccccc3oc2=O)cc1	-4	.	.	78*	-31	2	3.9*	<2.5*
COC(=O)[C@@H]1[C@@H](CO)[C@@H]2Cn3c(ccc(-c4cccc(F)c4)c3=O)[C@H]1N2Cc1ccncc1	.	5	.	.	.	.	.	.
CCOc1cc(CNCCc2c[nH]c3ccccc23)cc(Cl)c1OC	-20	2	7	95*	-4	16	3.4*	18*
CC(C)NS(=O)(=O)c1ccc(OCC(=O)N2CCN(Cc3ccc4c(c3)OCO4)CC2)c(Cl)c1	-10	.	-7	54*	8	32*	.	.
CNCC(O)c1cccc(OC(=O)c2ccccc2C)c1 (stereo not given)	-28	.	-1	61*	2	-5	8.9*	>80
O=c1oc2ccccc2c(O)c1C(c1ccc([N+](=O)[O-])cc1)c1c(O)c2ccccc2oc1=O	0	-1	16	42	-23	.	.	.
CC(C)(C)c1ccc(CSc2cnn(C(C)(C)C)c(=O)c2Cl)cc1	6	-14	-5	92*	7	85*	.	.

Assay outcomes as filed in PubChem.
